Screening results as filed in PubChem.
Compounds with a hit are over-represented: about 1.3% of the library has one in this group of screens.
E coli WT exp: blocks growth of wild type E. coli BW25113; growth inhibition, % at 100 µM; 98,000 tested, 0.15% active; OD600 absorbance;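 active means growth inhibition above about 50% at one test dose, limit read from the data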;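 further: growth measured after 20 h incubation at 37 °C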
PLAP act: activators of human placental alkaline phosphatase | activation fold at 20 µM | purified PLAP enzyme, luminescent substrate read-out; stronger effect = higher value | P05187 | 96,000 tested, 1.2% active | AID 696; in the data active means activation fold above about 2
TNAP act mid DEA: human TNAP activation, intermediate phosphate acceptor; purified TNAP, CDP-star luminescence, 100 mM DEA, 30 min; stronger effect = higher value; scale: 0 levamisole-inhibited, 1 vehicle-only enzyme; activation factor at 20 µM; 64,000 tested, under 10 active; AID 813;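 active means activation factor of at least 2 at 20 µM, relative to controls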
HePTP inhibitor: blocks human HePTP tyrosine phosphatase; P35236; recombinant HePTP phosphatase activity, OD absorbance; inhibition, % at 20 µM; 110,000 tested, 0.64% active; AID 521; in the data active means inhibition above about 50%;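 further: plate controls were vehicle for no effect and reference inhibitor for full effect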
Target sequence (P35236 whole entry, looked up): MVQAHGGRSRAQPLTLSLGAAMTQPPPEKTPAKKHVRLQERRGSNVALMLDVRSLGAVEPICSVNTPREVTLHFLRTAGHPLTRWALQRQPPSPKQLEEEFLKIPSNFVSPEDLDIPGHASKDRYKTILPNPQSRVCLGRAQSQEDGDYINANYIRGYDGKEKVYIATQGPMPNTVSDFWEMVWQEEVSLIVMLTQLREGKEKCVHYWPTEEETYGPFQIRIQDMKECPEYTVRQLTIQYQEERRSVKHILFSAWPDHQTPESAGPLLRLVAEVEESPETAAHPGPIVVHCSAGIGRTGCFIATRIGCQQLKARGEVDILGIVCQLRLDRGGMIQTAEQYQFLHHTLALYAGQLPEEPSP
Numbers without * were called inactive.

For O=c1cc2c(nn1Cc1ccc(Cl)cc1)-c1ccccc1CC2 the results were E coli WT exp -8 and PLAP act 2*.
`COC(=O)C1=C(C)N(c2cccc(C(C)=O)c2)C(=O)C1` gave E coli WT exp 2, PLAP act 1, TNAP act mid DEA 1 and HePTP inhibitor 3.
O=C(N/N=C/c1ccccn1)c1ccc(Br)o1 was read as E coli WT exp 30 and PLAP act 2.4*.
COc1ccc(CCNC(=O)c2cc(-c3ccccc3O)n[nH]2)cc1OC was read as E coli WT exp 2, TNAP act mid DEA 1.6 and HePTP inhibitor 2.
`CCOc1ccc(-c2[nH]ncc2Oc2ccccc2OCC)c(O)c1` gave E coli WT exp 22, PLAP act 2.5*, TNAP act mid DEA 1 and HePTP inhibitor -3.
For O=C1N=c2ccccc2=C1c1sc(=S)[nH]c1O the results were HePTP inhibitor 70*.
Screening Cc1ccc(O)c(-c2cc(C(=O)NCc3ccncc3)[nH]n2)c1 returned E coli WT exp 5, PLAP act 2.9*, TNAP act mid DEA 1.3 and HePTP inhibitor 4.
Cn1c(SCC(=O)Nc2ccc3c(c2)OCCO3)nnc1-c1ccccn1 was read as E coli WT exp 6, PLAP act 0.9, TNAP act mid DEA 1 and HePTP inhibitor -1.
Cc1cccc(NC(=O)c2ccccc2NC(=O)/C=C\c2ccco2)c1C was read as HePTP inhibitor 6.
For O=C(O)CCS(=O)(=O)c1nc(-c2cccs2)cc(C(F)(F)F)n1 the results were E coli WT exp 13 and PLAP act 0.9.
COc1ccc(-c2cc(-c3ccccc3O)[nH]n2)cc1OC was read as E coli WT exp -5, PLAP act 2.8*, TNAP act mid DEA 1 and HePTP inhibitor 5.
`CNc1ccc2c(O)cc(S(=O)(=O)O)cc2c1` gave HePTP inhibitor 54*.
N#CC1=C(N)NC(SCC(=O)c2ccc(Cl)cc2)=C(C#N)C12CCCC2 was read as E coli WT exp -1, PLAP act 1.1 and HePTP inhibitor 104*.
For Cc1sc2nc(CSc3nc4ccccc4c(=O)n3CCCN3CCOCC3)[nH]c(=O)c2c1C the results were E coli WT exp -9, PLAP act 1.6, TNAP act mid DEA 0.9 and HePTP inhibitor 4.
Screening COc1cc(/C=N/N2CCN(Cc3ccc(C)cc3)CC2)cc(OC)c1O returned HePTP inhibitor -4.
CCc1ccc(NC(=O)C(=O)NCc2ccccc2OC)cc1 was read as HePTP inhibitor -1.
Screening COc1cc(C(=O)Nc2ccc3oc(-c4ccc(C)cc4C)nc3c2)cc(OC)c1OC returned HePTP inhibitor 5.
`CCOc1ccc(N2C(=O)CC(NCc3ccc(S(N)(=O)=O)cc3)C2=O)cc1` (configuration not stated) gave HePTP inhibitor -5.
For NS(=O)(=O)c1ccc(CCNC2CC(=O)N(c3ccc(I)cc3)C2=O)cc1 (configuration not stated) the results were HePTP inhibitor -4.
O=C(CCl)Nc1ccccc1Sc1ccccc1 was read as E coli WT exp -2 and PLAP act 0.9.
For CCOC(=O)c1sc2ncn(/N=C/c3ccc(O)cc3)c(=O)c2c1C the results were HePTP inhibitor 9.
Screening COc1ccc(/C=C2\C(=O)N(c3nc(-c4ccc(C)cc4)cs3)N=C2C)cc1 returned HePTP inhibitor 10.
`Cc1ccc(OCC(=O)NCc2ccncc2)cc1` gave HePTP inhibitor 7.
Screening Cc1c(-c2ccc(F)cc2)[n+](=O)c2c(n1[O-])CCC2 returned HePTP inhibitor 104*.
CC(=O)Nc1ccc(NS(=O)(=O)c2c(C)cc(C)cc2C)cc1 was read as HePTP inhibitor 101*.
For O=c1/c(=C\c2cn[nH]c2-c2ccccc2)sc2nc3ccccc3n12 the results were HePTP inhibitor 50*.
CCOc1cc(C=C2C(=O)NC(=O)NC2=O)ccc1OCc1c(C)no[n+]1[O-] was read as HePTP inhibitor 5.
Screening CCCCOC(=O)c1cccc(NC(=O)c2ccc(OC)cc2)c1 returned HePTP inhibitor 104*.
Cc1ccc(-c2nnc(SCc3nc4ccccc4[nH]3)n2Cc2ccco2)cc1 was read as E coli WT exp -3 and PLAP act 1.
O=c1c2ccccc2nc(CSc2ncnc3nc[nH]c23)n1-c1cccc(C(F)(F)F)c1 was read as E coli WT exp -5 and PLAP act 2.1*.
Screening S=C1SCN(Cc2ccccn2)CN1Cc1ccco1 returned E coli WT exp 71*, PLAP act 1, TNAP act mid DEA 0.9 and HePTP inhibitor -4.
Screening CCOC(=O)C(=O)Nc1ccccc1C(=O)NC(C)C returned E coli WT exp 6 and PLAP act 0.7.
Screening O=C(O)COc1ccccc1/C=N/NC(=O)COc1c(Br)cc(Br)cc1Br returned HePTP inhibitor 66*.
O=C(COC(=O)c1ccccn1)NCc1ccccc1 was read as E coli WT exp -1 and PLAP act 1.2.
CC(C)c1nc2ccc(NC(=O)C34CC5CC(CC(C5)C3)C4)cc2[nH]1 was read as E coli WT exp -4 and PLAP act 2*.
Screening CCCc1cc(Nc2cccc(OC)c2)n2ncnc2n1 returned E coli WT exp -7, PLAP act 2.3*, TNAP act mid DEA 1 and HePTP inhibitor 16.
For CCN(CC)CCNC(=O)C12CC3CC(C)(CC(C)(C3)C1)C2 the results were E coli WT exp -6 and PLAP act 2.1*.
For CCc1nc(SCC(=O)Nc2ccccc2C(=O)OC)n[nH]1 the results were E coli WT exp 2, PLAP act 2*, TNAP act mid DEA 0.9 and HePTP inhibitor 1.
For CCOc1ccccc1N=CC1=C(O)CC(c2ccccc2)CC1=O (configuration not stated) the results were HePTP inhibitor 11.
For O=C1N=c2ccccc2=C1c1cc(-c2ccccc2)oc1O the results were HePTP inhibitor 56*.
Cc1ccc(S(=O)(=O)N2CCC(C(=O)NCCc3ccccc3)CC2)cc1 was read as E coli WT exp -2 and PLAP act 0.8.
For COc1ccc(C(CC(=O)O)NS(=O)(=O)c2ccc(C)cc2)cc1OC (configuration not stated) the results were E coli WT exp 8, PLAP act 1, TNAP act mid DEA 0.9 and HePTP inhibitor 3.
Screening COc1ccc(-c2nc(C3CCCCC3)no2)cc1OC returned E coli WT exp 2, PLAP act 1.3, TNAP act mid DEA 0.9 and HePTP inhibitor 7.
`COC(=O)CSc1nc(N)c(C#N)c(-c2ccco2)c1C#N` gave E coli WT exp -10 and PLAP act 1.
`C=CCNC(=S)N1CCN(c2ncc3c(=O)c(C(=O)O)cn(CC)c3n2)CC1` gave E coli WT exp 100* and PLAP act 1.
For CC(C)c1ccc(C2NC(C(=O)O)CS2)cc1 (configuration not stated) the results were E coli WT exp -1 and PLAP act 2*.
